Screening data (PubChem BioAssay)
Only some compounds are listed: those with a hit (about 19% of all), similar ones and a draw of the others.
BCR signal inh – chronic active BCR signaling inhibition; ABC-DLBCL IkBa-CBG/CBR reporter, luminescence ratio, 4 h; Potency, µM (top dose mostly 46.1 µM), without a hit: top-dose activity change, negative = inhibition, usual class: inhibitors; 0.05% of 340,000 active; AID 493014; active = well fitted inhibition curve with a large enough effect in the signal ratio, with a control signal flat, not every such curve was filed as active; inconclusive = small, poorly fitted or top-dose-only effect, or effect the other way, or a change in a side signal; the % refers to the signal ratio;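 note: potency is the fitted concentration of half-maximal effect; plate controls were basal doxycycline-induced cells for no effect and cells given 10 µM MG132 for full effect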
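TMD8 human ABC-DLBCL cells with doxycycline-inducible IκBα–green luciferase fusion and unfused red luciferase, in 0.5% FBS medium; compounds up to 46 uM, 4 h at 37C. Green/red luminescence ratio, filter-overlap corrected, fitted to concentration-response curves.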
DT40 TDP1 no CPT – qHTS for Inhibitors of human tyrosyl-DNA phosphodiesterase 1 (TDP1): qHTS in cells in absence of CPT; 15% of 420,000 active; DT40 Tdp1-/- hTDP1 cells, no CPT, ATP luminescence, 48 h; Potency, µM (top dose mostly 46.2 µM), for inactives: top-dose activity change, negative = growth inhibition, most hits filed as inhibitors; AID 686978, 2013; note: potency is the fitted concentration of half-maximal effect; % is set by controls: 0 for no effect and ±100 for the full control effect; nearly all actives have a fitted effect of over 55% in size
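Luminescent ATP content (CellTiter-Glo) served as the growth readout. Knockout chicken DT40 cells expressing human TDP1 were exposed to compounds without camptothecin for a minimum 48 hr at 37 °C.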
TDP1 cell CPT – DT40-hTDP1 cell growth loss with CPT. chicken DT40 Tdp1-/-;hTDP1 cells + 20 nM CPT, ATP luminescence, 48 h. Potency, µM (series often up to 46.2 µM), for the others: at the highest dose activity change, negative = growth inhibition, hits mostly inhibitors. 12% of 420,000 active; note: potency is the fitted concentration of half-maximal effect; % is set by controls: 0 for no effect and ±100 for the full control effect; nearly all actives have a fitted effect of over 55% in size
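Chicken DT40 Tdp1-/- cells stably complemented with human TDP1 were seeded at 400 cells/well in medium containing 20 nM camptothecin, exposed to pin-transferred compounds, and grown at 37 °C for at least 48 hr. Viability was read as ATP luminescence.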
IL1B secr inh – inflammasome signaling inhibition, IL-1 beta readout | 4.7% of 360,000 active | THP-1 LPS/ATP IL-1B secretion, AlphaLISA, 16 h; hits give low values | activity change, % at 57.5 µM; in the data active = activity change below about -50%; inconclusive = mostly about -30% to -49%; note: % is set by controls: 0 for no effect and ±100 for the full control effect
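THP-1 cells pretreated 1 hr with compounds (up to 57.5 uM final), then stimulated with LPS (250 ng/mL final) plus ATP (1.25 mM final); secreted IL-1B measured by AlphaLISA after 16 hr, decreased signal indicating inhibition.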
MCF10A rereplic – inducers of DNA re-replication in MCF 10A breast cells | Potency, µM (highest dose often 46.1 µM), inactives show at the top dose activity, positive = re-replication, actives largely listed as activators | 2.9% of 350,000 active | MCF 10A DNA re-replication, Hoechst nuclear intensity, 48 h; note: potency is the fitted concentration of half-maximal effect; % of control where 0% means no effect; nearly all actives have a fitted effect of over 50% in size
SW480 rereplic – DNA re-replication induction in SW480 cells | 1.8% of 340,000 active | SW480 DNA re-replication, Hoechst DNA content imaging, 48 h | AID 624297 | Potency, µM (highest dose often 46.1 µM), for inactives: top-dose re-replication activation, most hits filed as activators; note: potency is the fitted concentration of half-maximal effect; % of control where 0% means no effect; nearly all actives have a fitted effect of over 55% in size
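First, 250 cells per well were seeded. Next, compound or vehicle (23 nL) was pinned in, plates sat 48 hr at 37 C. Finally Hoechst was added for 40 min before fluorescence scanning.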
Numbers without * were called inactive; ! = a repeat was not active. Unless noted, calls come from the whole dose curve; as a rule, active = well fitted curve in the direction sought with a large enough effect; inconclusive = small, poorly fitted or top-dose-only effect, or another doubt; inactive = no such curve, though single readings can be large; an effect the other way counts as inactive or inconclusive.

`COC(=O)CSc1ncc2c(n1)-c1ccccc1N(Cc1ccc(Cl)cc1)S2(=O)=O` gave DT40 TDP1 no CPT 0.3% and TDP1 cell CPT -15.4%.
Screening CCOC(=O)c1c(C)[nH]c(C)c1S(=O)(=O)N1CCC(C(=O)N2CCN(c3cccc(C)c3C)CC2)CC1 returned BCR signal inh 4.3%, DT40 TDP1 no CPT inconclusive and TDP1 cell CPT 18.4µM*.
For CCOc1ccc(C(=O)N(Cc2ccc(C(C)C)cc2)Cc2ccco2)cc1 the results were DT40 TDP1 no CPT 20.6µM* and TDP1 cell CPT inconclusive.
Clc1ccc(-c2nnc3n2-c2ccccc2SC3)cc1 was read as BCR signal inh inconclusive, DT40 TDP1 no CPT inconclusive, TDP1 cell CPT -0.5%, IL1B secr inh 8.6, MCF10A rereplic 3.1% and SW480 rereplic inconclusive.
For CC1=C(c2ccc(C)cc2)S(=O)(=O)N(Cc2ccc(C(=O)Nc3ccccc3C)cc2)C1=O the results were DT40 TDP1 no CPT 8.2µM* and TDP1 cell CPT 7.31µM*.
Screening Cc1cc(=O)oc2cc(OCC(=O)Nc3nccs3)ccc12 returned BCR signal inh inconclusive, DT40 TDP1 no CPT -27.6%, TDP1 cell CPT 2.2%, IL1B secr inh -6.1, MCF10A rereplic -3.5% and SW480 rereplic 2.6%.
COc1ccccc1/C=C1\CCCC2=C1Nc1nnnn1C2c1ccccc1OC (configuration not stated) was read as BCR signal inh inconclusive, DT40 TDP1 no CPT 11.6µM*, TDP1 cell CPT 11.6µM*, IL1B secr inh -101.3*, MCF10A rereplic inconclusive and SW480 rereplic inconclusive.
`Cc1ccc(OCCCCNC2CCCC(C)C2C)c(C)c1` (configuration not stated) gave BCR signal inh -22.8%, DT40 TDP1 no CPT 7.31µM*, TDP1 cell CPT 8.2µM*, IL1B secr inh -95.3*, MCF10A rereplic inconclusive and SW480 rereplic inconclusive.
CCCC(=O)Nc1nnc([C@H]2C[C@H](O)[C@@H](CO)O2)s1 was read as DT40 TDP1 no CPT -1.8%, TDP1 cell CPT -1.3% and IL1B secr inh -3.6.
CCOC(=O)[C@H]1[C@H]2COc3ccc(C)cc3[C@@H]2N2C(=O)c3ccc(C)cc3NC(=O)[C@@]12C was read as BCR signal inh inconclusive, DT40 TDP1 no CPT inconclusive, TDP1 cell CPT 23.1µM*, IL1B secr inh 0.0, MCF10A rereplic 11.0% and SW480 rereplic 7.8%.
Screening O=C(Nc1ccc(Cc2ccncc2)cc1)c1ccc(S(=O)(=O)N2CCOCC2)cc1 returned BCR signal inh 0.9%, DT40 TDP1 no CPT 18.4µM*, TDP1 cell CPT inconclusive, IL1B secr inh -18.9, MCF10A rereplic -0.9% and SW480 rereplic -6.5%.
CC1(C(=O)NS(=O)(=O)C2CC2)CCN(C(=O)COCc2ccccc2)C1 (configuration not stated) was read as DT40 TDP1 no CPT 4.2%, TDP1 cell CPT 6.5% and IL1B secr inh 28.3.
Cc1nc2[nH]c(=S)n(C)c(=O)c2nc1C was read as BCR signal inh 3.2%, DT40 TDP1 no CPT -12.4%, TDP1 cell CPT -6.7%, IL1B secr inh 18.2, MCF10A rereplic 0.3% and SW480 rereplic 25.9µM*.
Cc1ccc([N+](=O)[O-])cc1NC(=S)NC(=O)c1cccnc1 was read as BCR signal inh 1.4%, DT40 TDP1 no CPT -9.2%, TDP1 cell CPT -1.2%, IL1B secr inh 4.3, MCF10A rereplic 0.9% and SW480 rereplic 6.9%.
`Cc1cc(Cn2nc(C(=O)NCc3cccc(C(F)(F)F)c3)cc2-c2ccccc2)on1` gave BCR signal inh 1.5%, DT40 TDP1 no CPT inconclusive, TDP1 cell CPT inconclusive, IL1B secr inh -24.3, MCF10A rereplic 1.3% and SW480 rereplic -80.4%.
O=C(NC(=S)NC1CCCCCCCCCCC1)c1cccnc1 was read as BCR signal inh 3.3%, DT40 TDP1 no CPT 14.6µM*, TDP1 cell CPT inconclusive, IL1B secr inh 29.7, MCF10A rereplic 1.5% and SW480 rereplic -11.7%.
CN(C)S(=O)(=O)c1ccc(Cl)c(C(=O)NC2CCCCCCC2)c1 was read as BCR signal inh -1.2%, DT40 TDP1 no CPT inconclusive, TDP1 cell CPT inconclusive, IL1B secr inh -4.4, MCF10A rereplic 13.6% and SW480 rereplic 2.6%.
Cc1cc(OCC(=O)OCC(=O)N2CCc3ccccc3C2)ccc1Cl was read as BCR signal inh 7.2%, DT40 TDP1 no CPT 15.7%, TDP1 cell CPT 6.6%, IL1B secr inh 42.2, MCF10A rereplic -6.5% and SW480 rereplic 3.8%.
For OCC1OC(n2cnc3c(NO)ncnc32)C(O)C1O (configuration not stated) the results were DT40 TDP1 no CPT 5.01µM* and TDP1 cell CPT 0.891µM*.
Screening COc1ccc(CNC(=O)CCn2c(C)csc2=O)cc1 returned BCR signal inh -0.7%, DT40 TDP1 no CPT 7.8%, TDP1 cell CPT 8.2%, IL1B secr inh -6.6, MCF10A rereplic -2.5% and SW480 rereplic 5.8%.
CCOC(=O)/C(=N/Nc1ccccc1)N1CCCc2ccccc21 was read as BCR signal inh 7.5%, DT40 TDP1 no CPT inconclusive, TDP1 cell CPT -21.9%, IL1B secr inh -9.2, MCF10A rereplic -32.9% and SW480 rereplic 0.8%.
`CC(C)(C)[C@H]1COC(=O)CCCC/C=C\C[C@H](CC(=O)NCCO)C(=O)N1` gave BCR signal inh 0.0%, DT40 TDP1 no CPT 1.6%, TDP1 cell CPT -3.8%, IL1B secr inh 8.6, MCF10A rereplic 0.9% and SW480 rereplic -5.6%.
For CCCS(=O)(=O)NC(=O)C1(C)CCCN(C(=O)c2ccco2)C1 (configuration not stated) the results were DT40 TDP1 no CPT 6.0%, TDP1 cell CPT 0.2% and IL1B secr inh -2.5.
`O=C(C[C@H]1C/C=C\CC[C@@H](Cc2ccc(F)cc2)C(=O)O[C@@H](c2ccccc2)CNC1=O)N[C@H](CO)Cc1ccccc1` gave BCR signal inh 1.2%, DT40 TDP1 no CPT inconclusive, TDP1 cell CPT 18.4µM*, IL1B secr inh -0.4, MCF10A rereplic inconclusive and SW480 rereplic -12.3%.
